Inconclusive results are not listed. The source made the active and inactive calls. Calls follow the shape of the dose curve; as a rule, active = well fitted curve in the direction sought with a large enough effect; inconclusive = small, poorly fitted or top-dose-only effect, or effect the other way, or another doubt; inactive = no such curve, though single readings can be large or run the other way.

In this assay the target is Pyruvate kinase PKLR (Homo sapiens) (UniProt P30613). Put plainly: Confirmation Concentration-Response Assay for Activators of Human Liver Pyruvate Kinase. The conditions noted are these: purified hPK-L, Kinase-Glo ATP luminescence, 1 h; series mostly up to 57.5 µM. From the text: Confirmatory assay NIH Chemical Genomics Center [NCGC] Matthew G. Vander Heiden, M.D., Ph.D. [Harvard Medical School, 77 Avenue Louis Pasteur, Boston, MA 02115] NCGC Assay Overview: Human pyruvate kinase liver (hPK-L) enzyme was supplied as a highly purified (>95% pure) preparation from Harvard Medical School and assayed for its ability to generate ATP from ADP using phosphoenolpyruvate (PEP) as a substrate. ATP generation was detected in a coupled reaction by luciferase-mediated luminescence, an ATP-dependent process. Pyruvate kinase substrates, PEP and ADP, were present in the assay at Km and approximately 10-fold below Km respectively. The enzyme was assayed at an intermediate level of activity to screen for both inhibitors and activators.
Pyruvate kinase PKLR (Homo sapiens), sequence (P30613 whole entry, looked up): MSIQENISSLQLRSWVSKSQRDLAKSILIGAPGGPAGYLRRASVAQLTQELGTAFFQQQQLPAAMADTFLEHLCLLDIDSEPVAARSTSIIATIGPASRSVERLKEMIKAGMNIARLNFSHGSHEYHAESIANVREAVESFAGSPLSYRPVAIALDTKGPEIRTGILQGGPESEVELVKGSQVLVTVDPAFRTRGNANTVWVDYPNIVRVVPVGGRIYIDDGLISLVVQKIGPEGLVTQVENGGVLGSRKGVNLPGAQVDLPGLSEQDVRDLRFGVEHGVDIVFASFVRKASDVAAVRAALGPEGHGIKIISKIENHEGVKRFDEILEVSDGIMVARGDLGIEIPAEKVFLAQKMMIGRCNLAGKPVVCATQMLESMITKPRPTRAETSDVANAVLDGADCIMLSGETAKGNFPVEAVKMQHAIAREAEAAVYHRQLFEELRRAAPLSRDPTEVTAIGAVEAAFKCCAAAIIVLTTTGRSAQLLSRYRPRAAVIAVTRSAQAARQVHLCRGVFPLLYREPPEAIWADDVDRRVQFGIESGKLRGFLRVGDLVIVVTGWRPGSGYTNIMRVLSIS
NCGC Assay Protocol Summary for L-isoform: Three uL of substrate mix (at r.t.) in assay buffer (50 mM Imidazole pH7.2, 50 mM KCl, 7 mM MgCl2, 0.01% Tween 20, 0.05% BSA) was dispensed into white solid bottom 1,536 well microtiter plates so that the final concentrations of substrates in the assay were 0.1 mM ADP and 0.5 mM PEP. 23 nL of compound were delivered by a pin tool and 1 uL of enzyme mix (final concentration of 0.1 nM) in assay buffer (4 degree Celsius) was added. Plates were incubated at room temperature for 1 hour. Two uL of detection mix (Kinase-Glo, Promega; at 4 degree Celsius protected from light) was added and luminescence read by a ViewLux (Perkin Elmer) at 1 second exposure/plate. Data were normalized to the uninhibited (row 31). Additionally, a no enzyme and 5-fold enzyme control was dispensed in row 32, split equally between the two conditions.
Background: Kinase-Glo reads ATP consumption through a luciferase reaction.
As to `CC(=O)Nc1cc2c(s1)c1cnn(Cc3ccccc3F)c(=O)c1n2C`, the outcome was inactive.
Next, `Cc1cc2c(s1)c1cnn(Cc3ccc(F)cc3)c(=O)c1n2C`: “inactive”; `O=S(=O)(c1ccc2c(c1)OCCCO2)N1CCN(S(=O)(=O)c2c(F)cccc2F)CC1`: “inactive”.
The value for `O=S(=O)(NCCCCCCNS(=O)(=O)c1c(F)cccc1F)c1ccc2c(c1)OCCO2` was “inactive”; that for `Cc1ccc(Cn2ncc3c4sc(C)cc4n(C)c3c2=O)c(C)c1` was “inactive”; that for `COc1cc2c(s1)c1cnn(Cc3ccccc3F)c(=O)c1n2C` was “inactive”.
The value for `COC(=O)c1cc2c(s1)c1cnn(Cc3ccccc3F)c(=O)c1n2C` was “inactive”; that for `Cc1cc2c(s1)c1cnn(Cc3ccc(C)c(F)c3F)c(=O)c1n2C` was “inactive”; that for `COc1ccc(Cn2ncc3c4sc(C)cc4n(C)c3c2=O)cc1` was “inactive”.
For the compound `Cc1cc2c(s1)c1cnn(Cc3cccc(F)c3)c(=O)c1n2C`, the compound was classed as inactive.
The value for `O=S(=O)(c1ccc2c(c1)OCO2)N1CCN(S(=O)(=O)c2c(F)cccc2F)CC1` was “inactive”; that for `Cc1cc2c(s1)c1cnn(Cc3ccc(Cl)cc3)c(=O)c1n2C` was “inactive”; that for `Cn1ccc2cc(S(=O)(=O)N3CCN(S(=O)(=O)c4c(F)cccc4F)CC3)ccc21` was “inactive”.
Next, `Cc1cc2c(s1)c1cnn(-c3ccccc3)c(=O)c1n2C`: “inactive”.
Next, `Cc1cc2[nH]c3c(=O)n(Cc4ccccc4F)ncc3c2s1`: “inactive”; `CC(=O)c1cc2c(s1)c1cnn(Cc3ccccc3F)c(=O)c1n2C`: “inactive”; `Cc1cc2c(s1)c1cnn(Cc3cccc(F)c3F)c(=O)c1n2C`: “inactive”.
On to `COc1ccc(S(=O)(=O)N2CCN(S(=O)(=O)c3ccc(OC)cc3)CC2)cc1`, for which the compound was classed as inactive.
The value for `CSc1cc2c(s1)c1cnn(Cc3ccccc3F)c(=O)c1n2C` was “inactive”; that for `Cc1cc2c(s1)c1cnn(Cc3cc(C(F)(F)F)cc(Cl)c3F)c(=O)c1n2C` was “inactive”.
The value for `O=S(=O)(c1cccc(C(F)(F)F)c1)N1CCN(S(=O)(=O)c2ccc3c(c2)OCCO3)CC1` was “inactive”.
For `N#Cc1ccc(S(=O)(=O)N2CCN(S(=O)(=O)c3ccc4c(c3)OCCO4)CC2)cc1`, the call was inactive.
The value for `Cc1cc2c(s1)c1cnn(Cc3ccc(F)c(F)c3F)c(=O)c1n2C` was “inactive”; that for `Cc1cc2c(s1)c1cnn(Cc3ccc(C(F)(F)F)cc3)c(=O)c1n2C` was “inactive”; that for `COc1ccc(Cn2ncc3c4sc(C)cc4n(C)c3c2=O)cc1F` was “inactive”.
Next, `COc1ccc(S(=O)(=O)N2CCN(S(=O)(=O)c3ccc4c(c3)OCCO4)CC2)cc1`: “inactive”.
The value for `Cc1cc2c(s1)c1cnn(Cc3c(F)cccc3Cl)c(=O)c1n2C` was “inactive”; that for `Cc1cc2c(s1)c1cnn(Cc3ccc(-c4ccccc4)cc3)c(=O)c1n2C` was “inactive”.
In the case of `Cc1cc2c(s1)c1cnn(Cc3cccc(Cl)c3)c(=O)c1n2C`, the result was inactive.
The value for `Cc1cc2c(s1)c1cnn(Cc3ccccc3F)c(=O)c1n2C` was “inactive”; that for `Cc1cc2c(s1)c1cnn(Cc3ccccc3Cl)c(=O)c1n2C` was “inactive”; that for `O=S(=O)(c1ccc2c(c1)OCCO2)N1CCN(S(=O)(=O)c2ccc3c(c2)OCCO3)CC1` was “inactive”.
The value for `O=S(=O)(c1c(F)cccc1F)N1CCN(S(=O)(=O)c2c(F)cccc2F)CC1` was “inactive”; that for `Cc1cc2c(s1)c1cnn(Cc3ccccc3)c(=O)c1n2C` was “inactive”; that for `Cn1c2cc(S(C)=O)sc2c2cnn(Cc3ccccc3F)c(=O)c21` (stereo not given) was “inactive”.
Next, `Cc1ccc(Cn2ncc3c4sc(C)cc4n(C)c3c2=O)cc1`: “inactive”; `Cc1cc2c(s1)c1cnn(Cc3ccc(C(F)(F)F)cc3F)c(=O)c1n2C`: “inactive”; `O=C(c1c(F)cccc1F)N1CCN(S(=O)(=O)c2ccc3c(c2)OCCO3)CC1`: “inactive”.
For the compound `CN1CCOc2ccc(S(=O)(=O)N3CCN(S(=O)(=O)c4c(F)cccc4F)CC3)cc21`, the compound was called inactive.
The value for `COc1ccc(S(=O)(=O)N2CCN(S(=O)(=O)c3c(F)cccc3F)CC2)cc1` was “inactive”.

The record behind these values is PubChem BioAssay AID1781 (National Center for Advancing Translational Sciences (NCATS), 2009).
